The values that follow come from ChEMBL document CHEMBL4513216, “Probing the Open Global Health Chemical Diversity Library for Multistage-Active Starting Points for Next-Generation Antimalarials” (ACS Infect Dis, 2020).

The whole screen tested about 69,000 compounds, of which about 8,600 (12%) showed an effect of 50% or more. For the sample, strong results were picked, then their nearest neighbours and some compounds at random.

This experiment relates to Plasmodium berghei. In words: Screen against P. berghei liver stage (PbLuc), transformed with Luciferase, at 10uM. It is filed as functional, HepG2. The conditions noted are these: tested at 10 uM.
`CN(C)c1cncc(C2CCN(CC3(O)CCCCC3)CC2)n1`: the INHIBITION is recorded as 37.6%.

`CC(O)c1cccc(N2CCC3(CC2)Nc2ccccc2NC3=O)n1` (stereo unspecified): the INHIBITION is listed as 0.705%.

As for `O=C(O)c1cn(CC2CCCN(c3cnc4ccccc4n3)C2)nn1` (stereo unspecified), the INHIBITION is 6.24%.

Turning to `Cc1nc(N(C)C2CCCCC2)ncc1C(C)NC(=O)c1cscn1` (stereo unspecified), the INHIBITION is on record as 59.2%.

Take `O=C(O)c1ccnc(-c2ccnc(N3CCC(F)(F)CC3)n2)c1`: the INHIBITION is 30.3%.

With `CCC(CN1CCCCC1)NC(=O)C1(c2cccc(F)c2)CC1` (stereo unspecified), the INHIBITION is recorded as 28.7%.

As for `CCc1nccn1C1CCCN(C(=O)c2csc(NC(C)=O)n2)C1` (stereo unspecified), the INHIBITION is 20.1%.

For the molecule `Cc1ccc(Nc2cc(N3CCN(S(C)(=O)=O)CC3)nc(C)n2)cc1`, the INHIBITION stood at -19.7%.

In the case of `CCc1cc(-c2cc[nH]n2)nc(N2CCOCC2)n1`, the INHIBITION is recorded as 17.5%.

As to `CS(=O)(=O)CCOCCNc1ccc(C(F)(F)F)cc1C#N`, the INHIBITION is -13.4%.

As for `COc1ccc(C(C)N2CCC(CO)CC2)cc1Cl` (stereo unspecified), the INHIBITION is reported as 40.6%.

Turning to `Cn1c(=O)c2c(n3ncnc13)NC(=O)CC2c1cccc(F)c1` (stereo unspecified), the INHIBITION was determined as 41.6%.

Consider `O=C(c1cccs1)N1CCN(Cc2cc(=O)c3ccccc3[nH]2)CC1`, for which the INHIBITION is 15.4%.

Take `N#Cc1ccccc1OCCN1CCn2c(nnc2C2CC2)C1`: the INHIBITION is recorded as 39.5%.

Regarding `Cc1ccc2c(c1)C(=O)CC1(CCN(Cc3ccccc3)CC1)O2`, the INHIBITION is listed as -13.2%.

As for `Cc1[nH]nc(CCC(=O)NCC2CCN(C3CCCCC3)C2)c1C` (stereo unspecified), the INHIBITION is listed as -57.5%.

Turning to `Cc1ccc(C(=O)N2CCC(O)(CN3CCc4ccccc4C3)C2)s1` (stereo unspecified), the INHIBITION is reported as 51.5%.

Consider `Cc1ccc(NC(=O)c2cnc(N3CCN(C)CC3)nc2C)cc1C`, for which the INHIBITION was 43.8%.

Turning to `CNC(=O)C1(CCCc2ccncc2)CCCCN1` (stereo unspecified), the INHIBITION is -4.51%.

On to `COc1ncccc1NC(=O)N1CCCC(CNC(=O)OC(C)(C)C)C1` (stereo unspecified), for which the INHIBITION came out at 57.7%.

Regarding `O=C(Cc1cccnc1)NCCS(=O)(=O)c1ccccc1F`, the INHIBITION is 33.7%.

Consider `Cn1cc(CN2CCCC(CCc3ccc(F)cc3F)C2)cn1` (stereo unspecified), for which the INHIBITION is 43%.

For the molecule `COc1ccc(CCN(C)C(C(=O)O)c2ccc(F)c(C)c2)cc1OC` (stereo unspecified), the INHIBITION is reported as 16.7%.

Regarding `CCS(=O)(=O)NCC1Cn2nnc(-c3ccccc3)c2CO1` (stereo unspecified), the INHIBITION came out at 54.4%.

Turning to `CC(C)CNC(=O)c1ccc2c(=O)n(-c3ccccc3)cnc2c1`, the INHIBITION was 60.9%.

For the molecule `CCS(=O)(=O)NCCNC(C)(C)c1nc(C)cs1`, the INHIBITION is reported as -7.72%.

Regarding `CN(Cc1n[nH]c2c1CCC2)C(=O)c1cccc(CCC(C)(C)O)c1`, the INHIBITION is listed as 68.5%.

For the molecule `O=C(CCC(=O)Nc1nnc(C2CCCCC2)s1)NCC1CCCO1` (stereo unspecified), the INHIBITION came to 18.4%.

`CC(=O)N1CCCC2(CCN(C(=O)c3ccc(Cl)c(C(F)(F)F)c3)C2)C1` (stereo unspecified): the INHIBITION amounted to 32.2%.

As for `O=S(=O)(c1ccc(-c2cnco2)cc1)N1CCCC(O)(CO)CC1` (stereo unspecified), the INHIBITION is on record as -31.4%.

In the case of `c1cc2cc[nH]c2c(CC2CN(Cc3cncs3)C2)n1`, the INHIBITION stood at -0.232%.

As for `Cc1cnn(C2CCCN(C(=O)CCNS(C)(=O)=O)C2)c1` (stereo unspecified), the INHIBITION came out at 19.2%.

As for `Cc1nc(N(C)C)ncc1C(=O)N[C@H]1Cc2ccccc2[C@@H]1N`, the INHIBITION is 2.7%.

`NC(=O)c1ccc(N2CCCCC2)c(NC(=O)c2ccc(Br)cc2)c1`: the INHIBITION is on record as 39.5%.

In the case of `CCc1c(C)nc2cc(C3CCN(CCc4ccccc4)C3)nn2c1O` (stereo unspecified), the INHIBITION is given as 83.3%.

As for `CN1CC(=O)N(c2ccsc2)CC12CCN(C(=O)Nc1ccccc1)C2` (stereo unspecified), the INHIBITION was 1.94%.

For the molecule `NC(=O)NCC1CCCCN1Cc1nc(-c2ccco2)no1` (stereo unspecified), the INHIBITION is on record as -31.1%.

For the molecule `Cc1ccc(C(=O)N2CCC3(CC2)CCN(CCN(C)C)C3=O)cn1`, the INHIBITION is 28.2%.

For `CCn1ccnc1CN1CCN(C(C)C(=O)NC2CCCC2)CC1` (stereo unspecified), the INHIBITION was found to be 36.85%.

With `COC(=O)CCN1CCC(NC(=O)OC(C)(C)C)CC1`, the INHIBITION was determined as 50.2%.

With `CC(O)c1cn(Cc2ccc(F)cc2)nn1` (stereo unspecified), the INHIBITION is on record as 23.6%.

As for `N#Cc1ccc(CNCCc2cc(F)cc3c2OCOC3)cc1`, the INHIBITION is reported as 28.8%.

Turning to `COc1ccc(C(=O)N2CC[C@@H]3[C@H](CC2)N(C)CCS3(=O)=O)cc1`, the INHIBITION was found to be -14.3%.

Consider `CS(=O)(=O)NCC1CCCN(C(=O)c2ccc(Cl)o2)C1` (stereo unspecified), for which the INHIBITION is 15%.

Regarding `CC(C)c1nc(C2CCCN2C(=O)c2cc(Cl)c[nH]2)no1` (stereo unspecified), the INHIBITION worked out at 6.09%.

`O=C(c1ccnn1COc1ccc(Cl)cc1)N1CCSCC1`: the INHIBITION is 33.4%.

In the case of `O=C(NCc1ccco1)[C@@H]1CC[C@@H]2[C@@H](CCN2Cc2ccc(F)cc2)O1`, the INHIBITION stood at 5.87%.

Turning to `CC(C)(C)n1ncc2c1NC(=O)CC2c1ccc(C(=O)O)cc1` (stereo unspecified), the INHIBITION turned out to be -12.2%.

In the case of `COCCn1cncc1-c1nc2c([nH]1)CC(C)(C)CNC2=O`, the INHIBITION is given as -27.6%.

Turning to `COc1ccc(N(C(=O)c2cnc(C)cn2)C(C)C)cc1F`, the INHIBITION is listed as 62.4%.

`CN(CCn1nc2ccccn2c1=O)CC(=O)N1CCCC1`: the INHIBITION came to 18.2%.
